Assay outcomes from PubChem.
Only some compounds are listed: those with a hit (about 3.8% of all), similar ones and a draw of the others.
697 NFkB inh = inhibitors of PMA/ionomycin-induced NF-kB reporter, 697 cells, primary screen, B-cell NF-kB inhibitor project, cell-based, luminescence, uHTS | 0.33% of 330,000 active | 697 B-cell NF-kB luciferase reporter, 16 h | inhibition, % at 4 µM; in the data active = inhibition above about 35%
Shn3 inh set2 = reduction of Shn3 3'UTR firefly luciferase signal, primary screen, Schnurri-3 inhibitor project, cell-based, Clone20 osteoblasts, set 2. 0.52% of 360,000 active. inhibition, % at 12.5 µM. Clone20 osteoblast Shn3 3'UTR firefly luciferase, 24 h;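 active = mean inhibition of at least 75% with every replicate also reaching 75%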
Mdm2 MdmX PPI = inhibitors of human Mdm2-MdmX association, primary screen, cell-based, luminescence, split luciferase, SaOS-2, uHTS. SaOS-2 split-luciferase Mdm2/MdmX complementation. AID 485346, 2010. 3% of 330,000 active. Protein Mdm4 (Homo sapiens) + E3 ubiquitin-protein ligase Mdm2 (Homo sapiens), …. inhibition, % at 8 µM;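 active = inhibition of at least 50% at 8 µM in the primary screen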
Target sequence (O15151 whole entry, looked up): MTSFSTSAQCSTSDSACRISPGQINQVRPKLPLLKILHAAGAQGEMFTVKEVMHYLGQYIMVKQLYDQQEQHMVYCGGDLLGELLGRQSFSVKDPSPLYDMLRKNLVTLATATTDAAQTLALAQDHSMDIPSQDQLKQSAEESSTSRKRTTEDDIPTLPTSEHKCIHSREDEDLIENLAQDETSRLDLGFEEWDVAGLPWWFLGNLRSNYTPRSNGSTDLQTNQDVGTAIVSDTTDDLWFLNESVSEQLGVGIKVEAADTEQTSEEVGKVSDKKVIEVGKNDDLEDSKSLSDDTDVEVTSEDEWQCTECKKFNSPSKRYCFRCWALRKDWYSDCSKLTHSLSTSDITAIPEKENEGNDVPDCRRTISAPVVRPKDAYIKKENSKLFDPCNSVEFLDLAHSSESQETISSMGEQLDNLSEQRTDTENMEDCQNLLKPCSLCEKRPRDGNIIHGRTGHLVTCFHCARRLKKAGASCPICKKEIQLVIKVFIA
Target sequence (Q00987 whole entry, looked up): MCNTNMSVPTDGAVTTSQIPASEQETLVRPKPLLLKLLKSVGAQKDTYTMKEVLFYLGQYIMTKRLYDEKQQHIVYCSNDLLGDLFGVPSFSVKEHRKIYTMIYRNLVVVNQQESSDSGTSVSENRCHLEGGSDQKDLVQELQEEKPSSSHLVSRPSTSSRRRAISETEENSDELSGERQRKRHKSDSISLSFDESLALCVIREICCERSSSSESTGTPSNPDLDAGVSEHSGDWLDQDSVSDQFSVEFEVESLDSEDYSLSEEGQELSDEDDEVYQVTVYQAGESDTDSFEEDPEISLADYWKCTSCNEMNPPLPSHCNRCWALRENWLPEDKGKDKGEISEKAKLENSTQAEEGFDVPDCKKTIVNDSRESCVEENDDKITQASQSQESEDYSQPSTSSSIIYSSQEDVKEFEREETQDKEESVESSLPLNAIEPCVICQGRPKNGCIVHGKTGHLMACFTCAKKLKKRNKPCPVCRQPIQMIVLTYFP
Jurkat NFkB inh = inhibitors of induced NF-kB luciferase reporter, primary screen, TCR NF-kB activation inhibitor project, cell-based, luminescence, uHTS; Jurkat, PMA/ionomycin-induced NF-kB luciferase reporter; 0.53% of 330,000 active; AID 435003, 2010; inhibition, % at 4 µM; in the data active = inhibition above about 50%
Gli-Sufu block = Gli-Sufu pathway antagonists, primary screen, luciferase luminescence, Sufu-KO-LIGHT cells, uHTS; Sufu-KO-LIGHT fibroblasts, Gli luciferase reporter luminescence; inhibition, % at 5 µM; 0.74% of 340,000 active;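 active = inhibition above about 55%, limit read from the data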
Gli antag conf = Gli-SUFU pathway antagonists, confirmation, single concentration, luciferase luminescence, Sufu-KO-LIGHT cells. 40% of 2,500 active. inhibition, % at 5 µM. shares compounds with Gli-Sufu block. Gli luciferase reporter;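 active = mean inhibition at 5 µM reaching about 45%, limit read from the data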
SufuKO cytotox = cytotoxicity in Sufu-KO-LIGHT cells, confirmation, cytotoxicity control for Gli-SUFU antagonist project, cell-based, ATP luminescence, single concentration. shares compounds with Gli-Sufu block. cytotoxicity, % at 5 µM. 32% of 2,500 active. AID 651994, 2013;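 active = mean cytotoxicity at 5 µM above about 25%, limit read from the data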;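 note: cells exposed to compound overnight for roughly 16 to 18 hours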
Wnt3a cs = Wnt3a reporter signal inhibition, confirmation, counter-screen for Gli-SUFU antagonist project, Wnt-LIGHT cells, luminescence, single concentration; inhibition, % at 6.25 µM; Wnt3a-driven luciferase reporter; shares compounds with Gli-Sufu block; 20% of 2,500 active;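 active = mean inhibition above about 25%, limit read from the data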
Numbers stand for hits; . = inactive; / = not tested or not shown.

SMILES	697 NFkB inh	Shn3 inh set2	Mdm2 MdmX PPI	Jurkat NFkB inh	Gli-Sufu block	Gli antag conf	SufuKO cytotox	Wnt3a cs
Cc1nc(NCCc2ccc(O)cc2)c2nnn(Cc3ccccc3)c2n1	.	.	.	.	.	/	/	/
COc1ccc(CNC(=O)C2CCN(S(=O)(=O)N3CCC4(CC3)OCCO4)CC2)c(OC)c1	.	.	.	.	99	.	.	.
Cn1c(CNC(=O)c2ccco2)nnc1SCC(=O)N1CCN(c2ccccc2F)CC1	.	.	.	.	.	/	/	/
CC(C)(C)C(=O)N1CCN(c2ccc(NC(=O)c3ccco3)cc2)CC1	.	.	.	.	.	/	/	/
Cc1cc(C)nc(NC(=O)c2ccc3c(c2)OCO3)c1	.	/	.	.	/	/	/	/
CCCCCNC(=O)c1[nH]c(C(F)(F)F)nc1-c1ccccc1	/	.	/	/	/	/	/	/
COC(=O)c1ccc(NC(=O)c2ccc(NS(=O)(=O)c3cccc4cccnc34)cc2)cc1	.	.	.	.	.	/	/	/
CN1CCCN(S(=O)(=O)c2cccc(C(F)(F)F)c2)c2nc3ccccc3nc21	.	.	.	.	.	/	/	/
O=C(NC1CCCCC1)C1CCC(CNS(=O)(=O)c2cccc3nsnc23)CC1 (stereo not given)	.	.	.	.	.	/	/	/
CCn1cc(CN2CCC(n3nccc3NC(=O)CCc3ccccc3)CC2)cn1	.	.	.	.	84	.	.	.
O=C(Nc1cc2nn(-c3ccccc3)nc2cc1Cl)c1ccco1	.	.	.	.	.	/	/	/
CCCCCOc1ccc(/C(C)=N/NC2=NCCN2)cc1	.	.	.	.	.	/	/	/
Cc1nn(-c2ccc(NC(=O)c3ccncc3)cc2)c(C)c1Cl	.	.	.	.	56.4	45.4	.	.
O=S(=O)(O)c1cc(O)c2c(O)c(N=Nc3cc(Cl)ccc3O)c(S(=O)(=O)O)cc2c1	.	.	.	.	.	/	/	/
COc1ccc(CN(C)CC2CCCN(CCc3ccccc3C)C2)cc1O (stereo not given)	.	.	.	.	.	/	/	/
Clc1ccc(-n2cc(-c3ccc(Br)cc3)[n+]3c2CCCCC3)cc1	.	.	.	.	.	68.2	26.2	.
Cc1c(C(=O)O)sc2nc(C)n(C)c(=O)c12	.	.	.	.	95.6	.	.	.
CCC(C)C(Nc1ncnc2scc(-c3ccccc3)c12)C(=O)O (stereo not given)	.	.	.	.	.	/	/	/
CCCCNC(=S)N(C)/N=C/c1ccc2c(c1)OCO2	.	.	.	.	99.3	.	.	.
O=C(/C=C/c1ccco1)Nc1ccc(-c2nc3ccccc3[nH]2)cc1	/	.	/	/	67	55	.	.
C=CCN1C(=O)N/C(=C/c2ccc(N3CCOCC3)o2)C1=O	.	/	.	.	/	/	/	/
COC(=O)C1=C(C)N(Cc2ccccc2)C(=NCC(C)C)N[C@H]1c1ccccc1	.	/	.	.	.	/	/	/
Cc1ccc(-c2cc(C(=O)Nc3cc(C)on3)c3ccccc3n2)cc1	.	.	.	.	.	/	/	/
CN(CC(=O)Nc1ccccc1Cl)C(=O)CN1C(=O)C2CC=CCC2C1=O (stereo not given)	.	.	.	.	.	.	.	.
O=C(NNC1=C(C(=O)C(F)(F)F)CCC1)c1cccc(O)c1	.	.	.	.	.	/	/	/
SMILES	697 NFkB inh	Shn3 inh set2	Mdm2 MdmX PPI	Jurkat NFkB inh	Gli-Sufu block	Gli antag conf	SufuKO cytotox	Wnt3a cs
Cc1cc(C(=O)COC(=O)c2cccc(O)c2)c(C)n1C1CC1	.	.	.	.	99	.	33	64
O=c1cc(CSc2nnc(Nc3ccccc3)s2)nc2sccn12	.	.	.	.	.	.	.	.
CCOC(CNC(=O)c1cc2c(=O)n(CC)c3ccccc3c2s1)OCC	.	.	.	.	.	/	/	/
COc1ccc2c(c1)c1ncn(CCN3CCCC3)c(=O)c1n2C	.	.	.	.	.	/	/	/
Cc1ccc(-c2cc(C(F)F)n3ncc(C(=O)N4CCCc5ccccc54)c3n2)cc1	.	.	.	.	.	/	/	/
Cc1ccc(-c2cn(-c3ccc(SC(F)F)cc3)c3[n+]2CCC3)cc1	.	.	.	.	76.3	80.1	38.7	.
NC(=S)N/N=C/c1ncc(C(F)(F)F)cc1Cl	.	91.0	.	.	.	65.2	28.1	44.0
COc1ccc(C2C3=C(CC(C)(C)CC3=O)Nc3c2c(=O)n(C)c(=O)n3C)cc1OC (stereo not given)	.	.	.	.	58.3	.	29.0	.
Cc1cccc(-n2ncc3c2CCCC3NC(=O)C2=CC(=O)CC(C)(C)O2)c1C (stereo not given)	.	.	.	.	57.9	.	31.2	.
COCCN(C(=O)c1cc(-c2ccco2)nc2ccccc12)c1c(N)n(Cc2ccccc2)c(=O)[nH]c1=O	.	.	.	.	.	/	/	/
Cc1ccc(C)c(NC(=S)NC2CC3CCC(C2)N3Cc2ccco2)c1 (stereo not given)	.	.	.	.	76	.	.	.
COc1ccc(C=NNc2nc3ccccc3s2)cc1	/	.	/	/	.	/	/	/
Cc1cc(C)n(-c2nnc(C)n2/N=C/c2ccco2)n1	.	.	.	.	.	.	.	.
CSC1=NCCN1C(=O)Cc1ccc(-c2ccccc2)cc1	.	.	.	.	62.4	.	.	.
CN(C)/C=C1/NC(=S)NC1=O	.	.	.	.	63	.	.	.
CC(Oc1cccc2c1OC(C)(C)C2)C(=O)O (stereo not given)	.	.	.	.	96.0	.	.	.
COc1ccc2[nH]c(=O)c(CN(Cc3ccco3)C(=O)c3ccccc3)cc2c1	.	.	.	.	95	.	.	.
CCN(CCc1ccccc1)c1ccc2c(c1)C1CC2CCN1Cc1ccccc1 (stereo not given)	/	.	/	/	/	/	/	/
CN(C)P(=O)(Nc1cccc2ccccc12)Nc1cccc2ccccc12	.	87.7	.	.	.	.	.	.
CCOC(=O)CNC1CC(=O)N(c2ccc(Br)cc2)C1=O (stereo not given)	.	.	.	.	77.0	.	.	.
COc1ccc(Oc2nc(-c3ccccn3)ncc2OC)cc1	.	.	.	.	.	/	/	/
CNS(=O)(=O)c1cccc(C(=O)OCC(=O)c2cc(C)n(CC3CCCO3)c2C)c1 (stereo not given)	.	.	.	.	.	68	.	.
C=CC[C@@H](CC(=O)N[C@@H](CO)Cc1ccccc1)C(=O)N[C@H](C)COC(=O)[C@@H](CC=C)Cc1ccc(F)cc1	.	.	.	.	.	/	/	/
